Data from paper PMC7862700, “An all-to-all approach to the identification of sequence-specific readers for epigenetic DNA modifications on cytosine”.

Tests used:
Test in all cases: DAPPL (digital affinity profiling via proximity ligation, sequencing); 10 mM Tris-HCl pH 7.5, 50 mM NaCl, 1 mM DTT, 4% glycerol, room temperature, 30 min; GST-TFs on glutathione beads, 16-mer random dsDNA library, 0.1% formaldehyde crosslink after washing; high values mean tight binding
FEV = molecular target: T1, FEV (Homo sapiens, UniProt Q99581 1-238); settings: protein: recombinant; tags: N-terminal GST; dsDNA, one strand shown
T1 sequence: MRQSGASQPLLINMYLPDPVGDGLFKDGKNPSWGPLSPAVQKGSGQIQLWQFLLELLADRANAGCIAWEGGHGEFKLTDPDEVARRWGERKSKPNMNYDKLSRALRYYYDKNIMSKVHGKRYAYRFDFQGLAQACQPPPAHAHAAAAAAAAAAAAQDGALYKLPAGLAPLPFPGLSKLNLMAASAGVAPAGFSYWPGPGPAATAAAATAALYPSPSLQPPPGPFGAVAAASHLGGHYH
How it was run: (§1)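 After expression in yeast as GST fusions, human transcription factors were bound to glutathione beads, DNA-barcoded and mixed with a tag-only sample. The pools were incubated with 200 nmole of a 16-mer random double-stranded DNA library in Tris/NaCl/DTT/glycerol buffer (30 min, room temperature), washed and crosslinked with 0.1% formaldehyde. Proximity ligation with BsaI/T4 ligase ran for 1 h at 37 °C, before PCR amplification and sequencing on an Illumina NextSeq500. Binding signal is a hexamer's read frequency for a factor divided by its frequency for the tag-only sample.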

ETV5 = ETV5 (Homo sapiens, UniProt P41161 1-510); settings: protein: recombinant; tags: N-terminal GST; dsDNA, one strand shown
How it was run: as §1

HSF1 = HSF1 (Homo sapiens, UniProt Q00613 1-529); settings: protein: recombinant; tags: N-terminal GST; chain copies: 3; dsDNA, one strand shown
How it was run: as §1

SPIC = molecular target: T2, SPIC (Homo sapiens, UniProt Q8N5J4 1-248); settings: protein: recombinant; tags: N-terminal GST; dsDNA, one strand shown
T2 sequence: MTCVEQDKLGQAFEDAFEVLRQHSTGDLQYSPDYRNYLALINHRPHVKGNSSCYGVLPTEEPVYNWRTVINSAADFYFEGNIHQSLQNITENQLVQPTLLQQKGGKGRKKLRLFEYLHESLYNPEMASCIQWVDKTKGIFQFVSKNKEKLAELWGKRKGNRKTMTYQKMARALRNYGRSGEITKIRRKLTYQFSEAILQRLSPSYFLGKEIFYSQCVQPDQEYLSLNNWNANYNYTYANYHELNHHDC
How it was run: as §1

ELF4 = ELF4 (Homo sapiens, UniProt Q99607 1-663); settings: protein: recombinant; tags: N-terminal GST; dsDNA, one strand shown
How it was run: as §1

ELK4 = molecular target: T3, ELK4 (Homo sapiens, UniProt P28324-2 1-405); settings: protein: recombinant; tags: N-terminal GST; dsDNA, one strand shown
T3 sequence: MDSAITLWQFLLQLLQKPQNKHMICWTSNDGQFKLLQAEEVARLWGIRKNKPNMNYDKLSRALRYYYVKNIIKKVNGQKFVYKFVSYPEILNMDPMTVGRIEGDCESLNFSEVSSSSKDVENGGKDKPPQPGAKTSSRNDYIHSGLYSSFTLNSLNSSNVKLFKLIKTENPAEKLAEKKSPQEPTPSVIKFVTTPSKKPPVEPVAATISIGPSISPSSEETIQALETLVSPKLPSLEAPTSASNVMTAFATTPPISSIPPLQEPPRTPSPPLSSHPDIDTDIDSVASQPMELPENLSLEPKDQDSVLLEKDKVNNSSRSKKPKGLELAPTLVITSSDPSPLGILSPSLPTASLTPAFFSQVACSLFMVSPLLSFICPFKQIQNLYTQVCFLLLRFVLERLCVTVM
How it was run: as §1

ETV2 = molecular target: T4, ETV2 (Homo sapiens, UniProt O00321 1-342); settings: protein: recombinant; tags: N-terminal GST; dsDNA, one strand shown
T4 sequence: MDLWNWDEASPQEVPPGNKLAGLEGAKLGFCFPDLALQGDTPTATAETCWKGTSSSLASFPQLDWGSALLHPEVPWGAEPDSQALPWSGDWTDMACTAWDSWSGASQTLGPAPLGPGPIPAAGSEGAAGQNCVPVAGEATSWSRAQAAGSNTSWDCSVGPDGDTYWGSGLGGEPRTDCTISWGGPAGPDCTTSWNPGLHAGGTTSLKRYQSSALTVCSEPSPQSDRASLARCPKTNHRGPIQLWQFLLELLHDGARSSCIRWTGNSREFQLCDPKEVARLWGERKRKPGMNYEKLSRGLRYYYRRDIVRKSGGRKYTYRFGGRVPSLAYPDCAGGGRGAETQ
How it was run: as §1

ELF3 = molecular target: T5, ELF3 (Homo sapiens, UniProt P78545 1-371); settings: protein: recombinant; tags: N-terminal GST; dsDNA, one strand shown
T5 sequence: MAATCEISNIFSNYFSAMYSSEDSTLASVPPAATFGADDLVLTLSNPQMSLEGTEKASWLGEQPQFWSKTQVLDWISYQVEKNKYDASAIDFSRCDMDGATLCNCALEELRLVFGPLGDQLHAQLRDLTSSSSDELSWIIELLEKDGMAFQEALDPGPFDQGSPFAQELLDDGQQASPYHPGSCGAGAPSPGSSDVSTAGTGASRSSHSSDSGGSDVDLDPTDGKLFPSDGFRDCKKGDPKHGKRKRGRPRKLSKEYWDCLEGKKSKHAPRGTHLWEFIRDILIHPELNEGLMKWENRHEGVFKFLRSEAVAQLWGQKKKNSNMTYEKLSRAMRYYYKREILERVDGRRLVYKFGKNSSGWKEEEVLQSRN
How it was run: as §1

CRX = CRX (Homo sapiens, UniProt O43186 1-299); settings: protein: recombinant; tags: N-terminal GST; dsDNA, one strand shown
How it was run: as §1

ETV1 = ETV1 (Homo sapiens, UniProt P50549 1-477); settings: protein: recombinant; tags: N-terminal GST; dsDNA, one strand shown
How it was run: as §1

Chain of CRX (O43186 whole entry): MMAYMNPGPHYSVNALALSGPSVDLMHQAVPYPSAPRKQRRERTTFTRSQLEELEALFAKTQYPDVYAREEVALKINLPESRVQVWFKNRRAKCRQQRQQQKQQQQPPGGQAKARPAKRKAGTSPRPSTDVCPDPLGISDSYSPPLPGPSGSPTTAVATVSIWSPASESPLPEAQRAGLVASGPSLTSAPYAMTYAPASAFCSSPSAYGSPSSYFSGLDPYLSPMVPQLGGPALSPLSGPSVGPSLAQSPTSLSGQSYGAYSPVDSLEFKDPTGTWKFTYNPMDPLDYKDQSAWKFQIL
Chain of HSF1 (Q00613 whole entry): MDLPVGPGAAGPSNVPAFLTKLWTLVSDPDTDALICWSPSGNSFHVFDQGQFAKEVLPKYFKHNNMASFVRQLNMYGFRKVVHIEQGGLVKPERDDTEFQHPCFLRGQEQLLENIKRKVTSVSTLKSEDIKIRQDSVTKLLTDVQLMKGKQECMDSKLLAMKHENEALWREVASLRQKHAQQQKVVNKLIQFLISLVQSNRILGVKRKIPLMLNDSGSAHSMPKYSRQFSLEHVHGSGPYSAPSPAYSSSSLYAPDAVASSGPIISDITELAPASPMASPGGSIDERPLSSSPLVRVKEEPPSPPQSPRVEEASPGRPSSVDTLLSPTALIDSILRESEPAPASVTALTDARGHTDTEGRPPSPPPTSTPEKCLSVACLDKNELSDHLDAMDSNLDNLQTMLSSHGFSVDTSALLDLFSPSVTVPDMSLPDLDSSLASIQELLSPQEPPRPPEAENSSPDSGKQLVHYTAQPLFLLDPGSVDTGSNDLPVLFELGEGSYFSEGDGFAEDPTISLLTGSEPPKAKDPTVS
Chain of ETV1 (P50549 whole entry): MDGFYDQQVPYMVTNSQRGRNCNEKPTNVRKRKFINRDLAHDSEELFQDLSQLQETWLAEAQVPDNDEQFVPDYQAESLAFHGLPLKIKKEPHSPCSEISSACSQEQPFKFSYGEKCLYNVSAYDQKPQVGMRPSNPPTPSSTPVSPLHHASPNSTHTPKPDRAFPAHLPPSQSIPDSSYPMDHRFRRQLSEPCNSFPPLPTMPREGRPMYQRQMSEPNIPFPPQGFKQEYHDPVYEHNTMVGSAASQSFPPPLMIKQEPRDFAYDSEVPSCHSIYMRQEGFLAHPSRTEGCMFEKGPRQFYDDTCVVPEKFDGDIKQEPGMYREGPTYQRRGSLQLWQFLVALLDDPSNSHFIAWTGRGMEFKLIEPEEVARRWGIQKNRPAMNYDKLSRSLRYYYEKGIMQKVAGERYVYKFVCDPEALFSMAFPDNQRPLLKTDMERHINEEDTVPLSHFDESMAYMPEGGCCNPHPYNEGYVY
Chain of ELF4 (Q99607 whole entry): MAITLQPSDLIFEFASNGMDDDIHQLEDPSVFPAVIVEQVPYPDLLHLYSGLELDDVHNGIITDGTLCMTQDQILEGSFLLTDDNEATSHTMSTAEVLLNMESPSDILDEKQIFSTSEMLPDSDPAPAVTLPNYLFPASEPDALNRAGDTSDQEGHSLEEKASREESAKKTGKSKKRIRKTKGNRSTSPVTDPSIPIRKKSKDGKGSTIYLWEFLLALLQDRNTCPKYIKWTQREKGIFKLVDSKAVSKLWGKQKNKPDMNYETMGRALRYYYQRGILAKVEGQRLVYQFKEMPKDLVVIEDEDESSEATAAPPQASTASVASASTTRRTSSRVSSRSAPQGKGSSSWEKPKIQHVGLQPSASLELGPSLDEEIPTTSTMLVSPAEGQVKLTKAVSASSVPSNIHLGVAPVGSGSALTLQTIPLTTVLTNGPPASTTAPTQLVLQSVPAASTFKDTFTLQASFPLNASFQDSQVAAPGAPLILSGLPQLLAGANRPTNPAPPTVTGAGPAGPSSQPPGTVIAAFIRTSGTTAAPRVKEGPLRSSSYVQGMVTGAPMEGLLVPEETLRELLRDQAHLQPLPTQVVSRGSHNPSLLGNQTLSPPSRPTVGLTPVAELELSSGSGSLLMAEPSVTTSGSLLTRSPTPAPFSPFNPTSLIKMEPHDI
Chain of ETV5 (P41161 whole entry): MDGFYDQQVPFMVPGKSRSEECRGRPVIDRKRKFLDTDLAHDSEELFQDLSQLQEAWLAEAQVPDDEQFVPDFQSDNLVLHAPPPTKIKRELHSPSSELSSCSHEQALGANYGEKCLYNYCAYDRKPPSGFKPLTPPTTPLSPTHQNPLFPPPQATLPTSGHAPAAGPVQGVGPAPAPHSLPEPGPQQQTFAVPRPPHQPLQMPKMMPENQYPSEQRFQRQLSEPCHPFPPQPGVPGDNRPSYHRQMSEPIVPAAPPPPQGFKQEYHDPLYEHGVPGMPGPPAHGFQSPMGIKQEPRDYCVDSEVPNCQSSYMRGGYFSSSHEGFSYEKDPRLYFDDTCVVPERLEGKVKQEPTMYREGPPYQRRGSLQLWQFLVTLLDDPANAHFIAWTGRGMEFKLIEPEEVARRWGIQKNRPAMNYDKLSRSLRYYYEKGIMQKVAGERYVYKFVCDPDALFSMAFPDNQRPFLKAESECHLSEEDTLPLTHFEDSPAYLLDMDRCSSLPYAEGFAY

**Q.** How did the binding signal (FEV) turn out when ACCTGG was run?
**A.** 1.17 fold enrichment (6-mer frequency, TF over GST control)

**Q.** And the binding signal (ETV5)?
**A.** 1.2 fold enrichment (6-mer frequency, TF over GST control)

**Q.** What about the binding signal (HSF1) of the same sequence?
**A.** 1.2 fold enrichment (6-mer frequency, TF over GST control)

**Q.** And the binding signal (SPIC)?
**A.** 1.18 fold enrichment (6-mer frequency, TF over GST control)

**Q.** What about the binding signal (ELF4) of the same sequence?
**A.** 1.33 fold enrichment (6-mer frequency, TF over GST control)

**Q.** What about the binding signal (ELK4) of the same sequence?
**A.** 1.25 fold enrichment (6-mer frequency, TF over GST control)

**Q.** And the binding signal (ETV2)?
**A.** 1.35 fold enrichment (6-mer frequency, TF over GST control)

**Q.** And the binding signal (ELF3)?
**A.** 1.19 fold enrichment (6-mer frequency, TF over GST control)

**Q.** And the binding signal (CRX)?
**A.** 1.14 fold enrichment (6-mer frequency, TF over GST control)

**Q.** And the binding signal (ETV1)?
**A.** 1.29 fold enrichment (6-mer frequency, TF over GST control)
